Laboratory results as given in PubChem BioAssay.
Measured potencies and affinities stand elsewhere. Results filed as inconclusive are left out. The source made the active and inactive calls. Unless noted, the rule behind the calls is not given here.

What was measured:
[1] = cytotoxicity in PAX8-dependent RMG-1 cells, dose response, cell-based, cherry-pick (AID 687029;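 active = signal drop whose fitted half-maximal concentration is at most twice the top valid dose, in every test run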;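 note: cells exposed to compound for 96 hours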)
[2] = cytotoxicity in IOSE-T80 ovarian epithelial cells, dose response, selectivity assay for PAX8 inhibitor project, cell-based, cherry-pick (AID 687032;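 active = fitted half-maximal concentration for viability loss no higher than twice the top valid dose, in every repeat run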;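 note: cells exposed to compound for 96 h before reading; 0% = neutral control wells and -100% = 2 µM mitoxantrone kill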)
[3] = inhibitors of CMV-promoter luciferase reporter, dose response, counter-screen for Pax8 inhibitor project, cell-based, HEK293, luminescence, dry powder (AID 743020;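 active = signal-lowering compounds whose fitted half-maximal concentration is at or below twice the top tested dose in every run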;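 note: HEK293 cells stably expressing the CMV luciferase reporter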)
[4] = non-specific cell cytotoxicity, dose response, cytotoxicity control for PAX8 inhibitor project, plate reader, dry powder samples (AID 743021)
[5] = IGROV1 ovarian cancer cell cytotoxicity, dose response, PAX8 inhibitor project, plate reader, dry powder samples (AID 743043);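 note: more negative means fewer viable cells or more cytotoxicity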
[6] = NIH:OVCAR-3 ovarian cancer cell cytotoxicity, dose response, PAX8 inhibitor project, plate reader, dry powder samples (AID 743044); details: max activity: at 35 µM, active compounds read low unless noted
[7] = IOSE-T80 ovarian epithelial cell cytotoxicity, dose response, cytotoxicity control for PAX8 inhibitor project, plate reader, dry powder samples (AID 743045);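 note: 0% = neutral control median and -100% = positive control median; more negative values mean more cell killing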
[8] = A2780 ovarian cancer cell cytotoxicity, dose response, cytotoxicity control, plate reader, dry powder samples (AID 743046);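 note: 0% = neutral control wells and -100% = cytotoxic reference compound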

Measured: max activity

CCCC#Cc1ccc([C@H]2[C@H]3CN(S(=O)(=O)Cc4ccccc4)CCCCN3[C@H]2CO)cc1
inactive: [1] | [2] | [3] | [4] | [5] | [6] -34.3% | [7] | [8]

Cc1ccc(S(=O)(=O)Nc2ccc3c(c2)C(=O)N([C@@H](C)CO)C[C@H](C)[C@H](CN(C)Cc2ccc(C(F)(F)F)cc2)OCCCC[C@@H](C)O3)cc1
inactive: [1] | [2] | [3] | [4] | [5] | [6] 9.21% | [7] | [8]

C[C@@H]1CCCCO[C@@H](CN(C)Cc2ccc(Cl)c(Cl)c2)[C@H](C)CN([C@@H](C)CO)C(=O)c2cc(NS(=O)(=O)c3ccccc3)ccc2O1
inactive: [1] | [2] | [3] | [4] | [5] | [6] -34.1% [at 0.26 µM, active compounds read low] | [7] | [8]

C[C@@H]1CN([C@@H](C)CO)C(=O)c2c(c3ccccc3n2C)-c2ccccc2CO[C@H]1CN(C)S(=O)(=O)c1ccccc1F
inactive: [1] | [2] | [3] | [4] | [5] | [6] -17.2% [at 18 µM, active compounds read low] | [7] | [8]

C[C@H]1CN([C@@H](C)CO)C(=O)c2cc(NS(=O)(=O)c3ccc(Cl)cc3)ccc2O[C@H]1CN(C)Cc1ccc(Cl)c(Cl)c1
inactive: [1] | [2] | [3] | [4] | [5] | [6] -29.6% | [7] | [8]

C[C@@H]1CCCCO[C@H](CN(C)Cc2ccc3c(c2)OCO3)[C@@H](C)CN([C@@H](C)CO)C(=O)c2cc(NS(=O)(=O)c3ccc(Cl)cc3)ccc2O1
inactive: [1] | [2] | [3] | [4] | [5] | [6] -40.7% [at 16 µM, active compounds read low] | [7] | [8]

C[C@@H]1CCCCO[C@@H](CN(C)Cc2ccc(Cl)c(Cl)c2)[C@H](C)CN([C@H](C)CO)C(=O)c2cc(NC(=O)Nc3ccc(F)cc3)ccc2O1
inactive: [1] | [2] | [3] | [4] | [5] | [6] -37% | [7] | [8]

COc1ccc(-c2ccc3c(c2)[C@@H]2[C@@H](CCN2C(=O)C2CCCC2)[C@H](CO)N3C)cc1
inactive: [1] | [2] | [3] | [4] | [5] | [6] -19.3% [at 18 µM, active compounds read low] | [7] | [8]

C[C@@H]1CN([C@H](C)CO)C(=O)c2cc(NS(=O)(=O)c3ccccc3)ccc2O[C@@H](C)CCCCO[C@H]1CN(C)Cc1ccc(Cl)c(Cl)c1
inactive: [1] | [2] | [3] | [4] | [5] | [6] 22% [at 0.5 µM, active compounds read low] | [7] | [8]

C[C@H](CO)N1C[C@H](C)[C@H](CN(C)S(=O)(=O)c2ccc(F)cc2)OCCCC[C@H](C)Oc2ccc(NC(=O)Nc3ccc(F)cc3)cc2C1=O
inactive: [1] | [2] | [3] | [4] | [5] | [6] -19% [at 16 µM, active compounds read low] | [7] | [8]

Cc1ccc(S(=O)(=O)Nc2ccc3c(c2)C(=O)N([C@H](C)CO)C[C@@H](C)[C@H](CN(C)S(=O)(=O)c2ccc(Cl)cc2)OCCCC[C@H](C)O3)cc1
inactive: [1] | [2] | [3] | [4] | [5] | [6] -15.5% | [7] | [8]

CC(C)CC#Cc1ccc2c(c1)O[C@@H](CN(C)S(=O)(=O)c1ccc(F)cc1)[C@H](C)CN([C@@H](C)CO)S2(=O)=O
inactive: [1] | [2] | [3] | [4] | [5] | [6] 21.6% [at 4.2 µM, active compounds read low] | [7] | [8]

C[C@H]1CCCCO[C@H](CN(C)Cc2ccc(Cl)c(Cl)c2)[C@@H](C)CN([C@@H](C)CO)C(=O)c2cc(NC(=O)Nc3ccccc3)ccc2O1
inactive: [1] | [2] | [3] | [4] | [5] | [6] -18.6% | [7] | [8]

C[C@H](CO)N1C[C@H](C)[C@H](CN(C)Cc2ccc(C(F)(F)F)cc2)Oc2ccc(NS(=O)(=O)c3ccc(F)cc3)cc2CC1=O
inactive: [1] | [2] | [3] | [4] | [5] | [6] 12.3% [at 16 µM, active compounds read low] | [7] | [8]

C[C@@H]1CCCCO[C@H](CN(C)Cc2ccc(C(F)(F)F)cc2)[C@@H](C)CN([C@@H](C)CO)C(=O)c2cc(NS(=O)(=O)c3ccccc3)ccc2O1
inactive: [1] | [2] | [3] | [4] | [5] | [6] -9.99% | [7] | [8]

COc1ccc(CN(C)C[C@@H]2OCCCC[C@@H](C)Oc3ccc(NC(=O)Nc4ccc(C(F)(F)F)cc4)cc3C(=O)N([C@@H](C)CO)C[C@H]2C)cc1
inactive: [1] | [2] | [3] | [4] | [5] | [6] -5.22% [at 16 µM, active compounds read low] | [7] | [8]

C[C@H](O)C#Cc1ccc2c(c1)O[C@@H](CN(C)Cc1ccc(-c3ccccc3)cc1)[C@@H](C)CN([C@@H](C)CO)S2(=O)=O
inactive: [1] | [2] | [3] | [4] | [5] | [6] -22.5% | [7] | [8]

O=C(C[C@@H]1CC[C@H]2[C@@H](COC[C@@H](O)CN2Cc2cccc(C(F)(F)F)c2)O1)NCc1ccc(F)cc1
inactive: [1] | [2] | [3] | [4] | [5] | [6] 13.4% [at 2.1 µM, active compounds read low] | [7] | [8]

C[C@@H]1CN([C@@H](C)CO)S(=O)(=O)c2ccc(C#C[C@@H](C)O)cc2O[C@@H]1CN(C)Cc1ccc(-c2ccccc2)cc1
inactive: [1] | [2] | [3] | [4] | [5] | [6] -11.9% [at 16 µM, active compounds read low] | [7] | [8]

C[C@@H]1CCCCO[C@@H](CN(C)Cc2ccccc2)[C@H](C)CN([C@H](C)CO)C(=O)c2cc(NC(=O)Nc3ccc(C(F)(F)F)cc3)ccc2O1
inactive: [1] | [2] | [3] | [4] | [5] | [6] -20.2% [at 16 µM, active compounds read low] | [7] | [8]

CCCC#Cc1ccc2c(c1)O[C@H](CN(C)Cc1ccccc1)[C@@H](C)CN([C@H](C)CO)S2(=O)=O
inactive: [1] | [2] | [3] | [4] | [5] | [6] 7.94% [at 1 µM, active compounds read low] | [7] | [8]
